PubChem BioAssay (Tox21)
“And” between values parts separate entries of the source, which are not always exact repeats. Equal values may be shown once. Inconclusive results are not listed. The source made the active and inactive calls. Unless noted, the call rests on the fitted dose curve; in most records, active means well fitted curve in the direction sought with a large enough effect in the repeat runs; inconclusive means weak or mixed curves; inactive means no such curve, though single readings can be large; an effect the other way counts as inactive or inconclusive.

Legend:
[1] = qHTS assay to identify small molecule antagonists of the thyroid receptor (TR) signaling pathway - cell viability counter screen (AID 743064); settings: GH3.TRE-Luc viability, CellTiter-Fluor, 24 h; series mostly up to 70.3 µM; further: nearly all actives have a fitted effect of over 50% in size
Method in brief: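 Viability of T3-stimulated (1 nM final) GH3.TRE-Luc cells is measured by CellTiter-Fluor fluorescence after 23.5 h compound exposure at 37 °C plus 30 min reagent incubation.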

[2] = qHTS assay to identify small molecule antagonists of the thyroid receptor (TR) signaling pathway (AID 743065); settings: GH3.TRE-Luc, T3-stimulated luciferase inhibition, 23.5 h; series mostly up to 70.3 µM; further: nearly all actives have a fitted effect of over 55% in size
Method in brief: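 GH3.TRE-Luc rat pituitary cells (two TREs driving luciferase) were dosed with compound, then stimulated with 1 nM T3 (final) for 23.5 h at 37 C. ONE-Glo luminescence was the read-out, with CellTiter-Fluor fluorescence as the cytotoxicity counter-screen.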

[3] = tested on: thyroid hormone receptor (rat, GH3 cells); test: qHTS assay to identify small molecule agonists of the thyroid receptor (TR) signaling pathway (AID 743066; calls by dose curve); settings: GH3.TRE-Luc cells, TR agonist luciferase, 24 h; series mostly up to 83.9 µM
[4] = molecular target: Estrogen receptor (Homo sapiens) (UniProt P03372); test: qHTS assay to identify small molecule antagonists of the estrogen receptor alpha (ER-alpha) signaling pathway (AID 743069; active means well fitted curve in the direction sought with a large enough effect in the signal ratio in the repeat runs, not every such curve was filed as active; the % refers to the signal ratio); settings: HEK293 ER-alpha-UAS-bla, beta-lactamase ratio, antagonist mode; series mostly up to 69.4 µM
Method in brief: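 HEK293 ER-alpha-UAS-bla GripTite cells, held overnight in 2% charcoal-stripped FBS, 5,000 cells/well, preincubated 4 h, then compound plus 17beta-estradiol for 18 h at 37C. Beta-lactamase read by LiveBLAzer B/G FRET substrate, 2 h at room temperature.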

[5] = molecular target: Estrogen receptor (Homo sapiens) (UniProt P03372); test: qHTS assay to identify small molecule agonists of the estrogen receptor alpha (ER-alpha) signaling pathway (AID 743075; calls by dose curve); settings: HEK293 ER-alpha-UAS-bla, beta-lactamase FRET ratio, 18 h; series mostly up to 70.1 µM
[6] = molecular target: Estrogen receptor (Homo sapiens) (UniProt P03372); test: qHTS assay to identify small molecule agonists of the estrogen receptor alpha (ER-alpha) signaling pathway using the BG1 cell line (AID 743079); settings: BG1Luc4E2 cells, ERE-luciferase agonist, 22 h; series mostly up to 70.3 µM; further: nearly all actives have a fitted effect of over 20% in size; further: potency means the concentration at half of the fitted maximal effect
[7] = qHTS assay to identify small molecule antagonists of the estrogen receptor alpha (ER-alpha) signaling pathway using the BG1 cell line (AID 743080; calls by dose curve;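 further: BG1 cells stimulated with 17beta-estradiol alongside compound; nearly all actives have a fitted effect of over 25% in size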); settings: BG1Luc4E2 ERE-luciferase antagonist mode, luminescence; series mostly up to 70.3 µM
Method in brief: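 Readout is ONE-Glo luminescence, taken 30 min at room temperature after reagent addition, preceded by a CellTiter-Fluor viability read; BG1-Luc-4E2 cells had received compound and 17beta-estradiol for 21.5 h at 37 C.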

[8] = qHTS assay to identify small molecule antagonists of the estrogen receptor alpha (ER-alpha) signaling pathway using the BG1 cell line - cell viability counter screen (AID 743081); settings: BG1Luc4E2 viability, CellTiter-Fluor, 22 h; series mostly up to 70.3 µM;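 further: compound given together with 17beta-estradiol as the ER stimulus; nearly all actives have a fitted effect of over 45% in size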
[9] = molecular target: Aromatase (Homo sapiens) (UniProt P11511); test: qHTS assay to identify aromatase inhibitors (AID 743083); settings: MCF-7 aro ERE, testosterone-driven ERE luciferase, 24 h; series mostly up to 70.3 µM; further: nearly all actives have a fitted effect of over 55% in size
[10] = qHTS assay to identify aromatase inhibitors - cell viability counter screen (AID 743084); settings: MCF-7 aro ERE viability, CellTiter-Fluor, 24 h; series mostly up to 70.3 µM;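 further: cells stimulated with testosterone during compound exposure; nearly all actives have a fitted effect of over 55% in size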
[11] = molecular target: Aryl hydrocarbon receptor (Homo sapiens) (UniProt P35869); test: qHTS assay to identify small molecule that activate the aryl hydrocarbon receptor (AhR) signaling pathway (AID 743085); settings: HepG2 AhR-luc (HG2L7.5c1), luciferase, 24 h; series mostly up to 70.3 µM; further: nearly all actives have a fitted effect of over 15% in size; further: potency means the concentration at half of the fitted maximal effect;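 on activation: HG2L7.5c1 human HepG2 liver cells with stably integrated DRE-driven firefly reporter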
Method in brief: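 A multiplexed format paired cell viability (CellTiter-Fluor fluorescence) with AhR-dependent luciferase output (ONE-Glo luminescence) in the same wells of HepG2 DRE-luc cells after 24 h compound exposure at 37C.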

[12] = qHTS assay to identify small molecule that activate the aryl hydrocarbon receptor (AhR) signaling pathway - cell viability counter screen (AID 743086); settings: HepG2-AhR-luc viability, CellTiter-Fluor, 24 h; series mostly up to 70.3 µM;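 further: HepG2 liver cells carrying the AhR DRE luciferase reporter; nearly all actives have a fitted effect of over 45% in size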
Method in brief: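 HepG2-AhR-luc (HG2L7.5c1) cells, 4000/well, treated 24 h at 37 C with compound; viability measured as CellTiter-Fluor fluorescence after 30 min in the same wells as the luciferase read.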

[13] = molecular target: Peroxisome proliferator-activated receptor gamma (Homo sapiens) (UniProt P37231); test: qHTS assay to identify small molecule agonists of the peroxisome proliferator-activated receptor gamma (PPARg) signaling pathway (AID 743094; active means well fitted activation curve with a large enough effect in the signal ratio in the repeat runs, not every such curve was filed as active; the % refers to the signal ratio); settings: HEK293H PPARg-UAS-bla, beta-lactamase FRET ratio, 17 h; series mostly up to 57 µM
Method in brief: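 Stably transfected HEK293H cells (GeneBLAzer PPARg UAS-bla) were incubated with test substances for 17 h at 37C after a 5 h pre-incubation; beta-lactamase activity was then detected by FRET substrate fluorescence.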

[14] = qHTS assay to identify small molecule antagonists of the peroxisome proliferator-activated receptor gamma (PPARg) signaling pathway - cell viability counter screen (AID 743194); settings: PPARg-bla HEK293H viability, CellTiter-Glo luminescence, 17 h, co-treated with 50 nM rosiglitazone; series mostly up to 62.6 µM; further: nearly all actives have a fitted effect of over 55% in size
Method in brief: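 Cytotoxicity counter screen in PPARg-bla HEK293H cells, same wells as reporter assay. Compounds plus 50 nM rosiglitazone (final) for 17 h at 37 C, then viability read by CellTiter-Glo luminescence.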

[15] = qHTS assay for small molecule agonists of the antioxidant response element (ARE) signaling pathway (AID 743202; active means well fitted activation curve with a large enough effect in the signal ratio in the repeat runs, not every such curve was filed as active; the % refers to the signal ratio); settings: HepG2 ARE-bla reporter, beta-lactamase FRET, 16 h; series mostly up to 73.3 µM
Method in brief: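 ARE-bla HepG2 cells (beta-lactamase reporter under the antioxidant response element), plated 5 hours, then exposed to compounds 16 hours at 37 C. LiveBLAzer B/G FRET substrate added for 2 hours at room temperature; fluorescence intensity read.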

[16] = qHTS assay for small molecule agonists of the antioxidant response element (ARE) signaling pathway - cell viability counter screen (AID 743203; calls by dose curve; further: nearly all actives have a fitted effect of over 55% in size); settings: ARE-bla HepG2 viability, CellTiter-Glo luminescence, 16 h; series mostly up to 73.3 µM
Method in brief: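 Cells (ARE-bla HepG2, 2,000/well) receive DMSO-dissolved compounds after a 5 hrs rest. Plates incubate 16 hrs at 37C/5% CO2. CellTiter-Glo luminescence is then recorded after 30 min at room temperature.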

[17] = qHTS assay for small molecule activators of the heat shock response signaling pathway - cell viability counter screen (AID 743209); settings: HSE-bla HeLa viability, CellTiter-Glo luminescence, 5 h; series mostly up to 62.6 µM; further: nearly all actives have a fitted effect of over 50% in size
Method in brief: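 Quantitative HTS format, Tox21 10K library. HeLa cells carrying an HSE-driven beta-lactamase reporter were treated 5 h at 37 C, then assessed for viability by CellTiter-Glo luminescence.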

[18] = qHTS assay for small molecule activators of the heat shock response signaling pathway (AID 743210; active means well fitted activation curve with a large enough effect in the signal ratio in the repeat runs, with a control signal flat, not every such curve was filed as active; the % refers to the signal ratio); settings: HeLa HSE-bla reporter, beta-lactamase ratio, 5 h; series mostly up to 62.6 µM
Method in brief: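 HSE-bla HeLa cells (beta-lactamase reporter under heat shock response elements), plated overnight, then exposed to compounds 5 h at 37 C; LiveBLAzer B/G FRET substrate added, 2.5 h at room temperature, fluorescence intensity read.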

[19] = qHTS assay to identify small molecule antagonists of the estrogen receptor alpha (ER-alpha) signaling pathway - cell viability counter screen (AID 743074; calls by dose curve;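 further: HEK293 cells carrying ER-alpha-UAS-bla reporter stimulated with 17beta-estradiol; nearly all actives have a fitted effect of over 45% in size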); settings: ERalpha-bla HEK293 viability, CellTiter-Glo luminescence, 18 h; series mostly up to 69.4 µM
[20] = molecular target: Peroxisome proliferator-activated receptor gamma (Homo sapiens) (UniProt P37231); test: qHTS assay to identify small molecule antagonists of the peroxisome proliferator-activated receptor gamma (PPARg) signaling pathway (AID 743191; calls by dose curve; further: nearly all actives have a fitted effect of over 30% in size); settings: HEK293H PPARg-UAS-bla, beta-lactamase ratio, antagonist, 17 h; series mostly up to 62.6 µM
Method in brief: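 GeneBLAzer PPARg UAS-bla HEK293H cells, 5 h post-plating, exposed to compounds 17 h at 37C. LiveBLAzer B/G FRET substrate added for 1 h at room temperature; beta-lactamase reporter read by fluorescence intensity.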

Measured: Potency

Chain of Aromatase (Homo sapiens) (P11511 whole entry, looked up): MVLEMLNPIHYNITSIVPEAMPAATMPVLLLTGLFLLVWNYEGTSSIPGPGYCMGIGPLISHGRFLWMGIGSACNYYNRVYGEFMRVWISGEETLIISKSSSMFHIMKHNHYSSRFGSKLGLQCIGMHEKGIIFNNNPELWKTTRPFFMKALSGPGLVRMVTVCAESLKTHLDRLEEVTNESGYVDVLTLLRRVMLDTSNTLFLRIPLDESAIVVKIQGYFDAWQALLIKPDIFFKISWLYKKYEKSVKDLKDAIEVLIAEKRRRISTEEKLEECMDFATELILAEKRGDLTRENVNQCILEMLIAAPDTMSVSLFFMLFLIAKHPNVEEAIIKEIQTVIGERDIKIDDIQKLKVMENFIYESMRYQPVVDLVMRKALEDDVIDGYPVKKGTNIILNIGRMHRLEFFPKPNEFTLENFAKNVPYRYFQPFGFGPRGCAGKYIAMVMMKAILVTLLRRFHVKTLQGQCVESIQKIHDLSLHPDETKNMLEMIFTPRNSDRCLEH
Chain of Aryl hydrocarbon receptor (Homo sapiens) (P35869 whole entry, looked up): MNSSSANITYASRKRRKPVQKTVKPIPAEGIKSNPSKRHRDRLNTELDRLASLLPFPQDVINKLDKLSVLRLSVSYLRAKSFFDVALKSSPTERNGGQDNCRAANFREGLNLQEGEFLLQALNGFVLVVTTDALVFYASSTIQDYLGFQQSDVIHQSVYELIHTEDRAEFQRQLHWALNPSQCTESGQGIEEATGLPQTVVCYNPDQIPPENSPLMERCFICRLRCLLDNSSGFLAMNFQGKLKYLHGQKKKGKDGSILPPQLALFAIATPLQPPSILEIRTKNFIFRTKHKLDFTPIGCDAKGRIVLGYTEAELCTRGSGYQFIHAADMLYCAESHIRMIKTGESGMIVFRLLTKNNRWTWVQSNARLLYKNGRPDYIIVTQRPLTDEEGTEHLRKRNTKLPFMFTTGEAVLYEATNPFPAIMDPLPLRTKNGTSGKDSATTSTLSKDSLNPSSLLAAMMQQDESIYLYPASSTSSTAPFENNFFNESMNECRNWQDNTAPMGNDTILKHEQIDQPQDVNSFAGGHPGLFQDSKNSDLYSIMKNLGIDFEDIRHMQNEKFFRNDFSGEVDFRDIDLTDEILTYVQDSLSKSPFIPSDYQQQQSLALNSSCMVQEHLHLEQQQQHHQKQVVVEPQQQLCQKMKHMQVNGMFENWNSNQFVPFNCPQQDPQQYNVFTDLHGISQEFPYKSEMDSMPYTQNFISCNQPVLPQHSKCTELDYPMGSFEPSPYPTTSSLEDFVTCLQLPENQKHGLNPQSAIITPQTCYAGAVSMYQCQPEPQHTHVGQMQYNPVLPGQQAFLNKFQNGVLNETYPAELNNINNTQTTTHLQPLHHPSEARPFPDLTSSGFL
Chain of Peroxisome proliferator-activated receptor gamma (Homo sapiens) (P37231 whole entry, looked up): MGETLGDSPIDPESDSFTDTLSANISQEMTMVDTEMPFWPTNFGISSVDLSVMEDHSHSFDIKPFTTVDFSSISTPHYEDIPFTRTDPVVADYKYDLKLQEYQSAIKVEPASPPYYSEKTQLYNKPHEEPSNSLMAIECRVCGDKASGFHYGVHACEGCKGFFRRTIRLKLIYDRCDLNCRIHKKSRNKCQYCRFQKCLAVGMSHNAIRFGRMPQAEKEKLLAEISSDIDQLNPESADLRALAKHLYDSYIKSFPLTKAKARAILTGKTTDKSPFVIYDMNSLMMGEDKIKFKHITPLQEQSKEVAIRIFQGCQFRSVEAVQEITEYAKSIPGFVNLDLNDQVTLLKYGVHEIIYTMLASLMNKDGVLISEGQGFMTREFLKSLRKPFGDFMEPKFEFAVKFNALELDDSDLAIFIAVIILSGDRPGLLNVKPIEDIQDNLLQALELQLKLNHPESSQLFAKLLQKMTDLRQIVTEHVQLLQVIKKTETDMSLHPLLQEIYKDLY
Chain of Estrogen receptor (Homo sapiens) (P03372 whole entry, looked up): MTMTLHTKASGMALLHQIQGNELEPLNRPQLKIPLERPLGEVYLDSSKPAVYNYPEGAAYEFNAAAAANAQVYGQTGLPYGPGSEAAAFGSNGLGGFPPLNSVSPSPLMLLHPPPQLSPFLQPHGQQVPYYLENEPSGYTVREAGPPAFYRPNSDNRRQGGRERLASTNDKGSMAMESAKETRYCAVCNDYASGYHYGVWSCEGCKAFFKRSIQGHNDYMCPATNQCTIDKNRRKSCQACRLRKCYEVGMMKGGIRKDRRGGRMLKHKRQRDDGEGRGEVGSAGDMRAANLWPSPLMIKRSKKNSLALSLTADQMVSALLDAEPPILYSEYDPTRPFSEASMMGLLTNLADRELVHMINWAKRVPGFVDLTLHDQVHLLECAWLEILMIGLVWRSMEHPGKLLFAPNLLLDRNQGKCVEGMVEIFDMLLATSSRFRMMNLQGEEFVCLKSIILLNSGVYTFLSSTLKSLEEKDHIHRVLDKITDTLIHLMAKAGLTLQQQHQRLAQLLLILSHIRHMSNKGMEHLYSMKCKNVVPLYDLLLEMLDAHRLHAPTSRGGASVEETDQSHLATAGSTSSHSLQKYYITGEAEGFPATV

CCCCCOC(=O)CCCCC
not listed: [19] | [20]
inactive: all other assays above

CCCCCCCCCCCCCCCCC
active: [6] 61.1 µM
not listed: [4] | [7] | [16]
inactive: all other assays above

OCCOc1ccc(OCCO)cc1
not listed: [4]
inactive: all other assays above

CN1CCCC1
not listed: [11] | [14] | [19]
inactive: all other assays above

Cc1nc2c([nH]1)c(=O)n(C)c(=O)n2Cc1ccco1
not listed: [7] | [11] | [13] | [20]
inactive: all other assays above

O=c1cc(-c2ccccc2)oc2ccccc12
active: [6] 2.43 µM and 3.95 µM | [11] 24.3 µM and 5.91 µM
not listed: [5] | [7] | [9] | [15] | [20]
inactive: all other assays above

COc1ccccc1OCC(O)CN1CCN(CC(=O)Nc2c(C)cccc2C)CC1 (stereo unspecified)
not listed: [4] | [20]
inactive: all other assays above

COC(=O)CC(C)=O
not listed: [4] | [5] | [6] | [7]
inactive: all other assays above

NC(=O)c1ccc([N+](=O)[O-])cc1
not listed: [4] | [5] | [6] | [7] | [13] | [15] | [18]
inactive: all other assays above

CCCN1CCCC[C@H]1C(=O)Nc1c(C)cccc1C
not listed: [4] | [5] | [6] | [7] | [15] | [20]
inactive: all other assays above

O=c1[nH]c(=O)n([C@H]2C[C@H](O)[C@@H](CO)O2)cc1I
not listed: [4] | [5] | [6] | [7]
inactive: all other assays above

COC(=O)c1ccc(C)cc1C1=NC(C)(C(C)C)C(=O)N1 (stereo unspecified)
not listed: [4] | [5] | [6] | [7] | [12] | [13] | [15]
inactive: all other assays above

N=C(N)c1ccccc1
not listed: [4] | [5] | [6] | [7]
inactive: all other assays above

CN1CC(=O)NC1=N
not listed: [4] | [5] | [6] | [7] | [13] | [16] | [20]
inactive: all other assays above
